The subject of experiment [1] is Plasmodium falciparum Sir2 (PF13_0152, Sir2A). The experiment in a line: Plasmodium falciparum Sir2A binding compounds – biochemical, small-molecule microarray, 635 nm fluorescence, primary screen (AID 1098).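 Further: score merges spot fluorescence intensity with its signal-to-noise ratio.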 The settings on record: fluorescence 635 nm, higher = more signal.
Experiment [2] is described as follows: probe aDKK1 binding to arrayed compounds – biochemical, biotinylated probe, 635/667 nm fluorescence, primary screen (AID 1099).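 Further: score merges 667nm spot fluorescence with signal to noise across triplicate slides; reference of the scale not given here.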 The following applies: small-molecule microarray, higher = more signal.
The nature of experiment [3]: probe aCHRDL2 binding to arrayed compounds – biochemical, biotinylated probe, 635/667 nm fluorescence, primary screen (AID 1100). The settings on record: small-molecule microarray, higher = more signal.
Experiment [4] can be described thus: change in splice reporter luminescence, either direction, cell-based, HEK293, spliceosome inhibition project, primary screen (AID 1101).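 Further: HEK293 cells carrying a splicing-competent luciferase reporter gene; test concentration not given here.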 The following applies: HEK293 splicing luciferase reporter, 24 h, higher = more signal, called active from +8 up or from −8 down. (In general: A reporter such as luciferase makes a cellular process visible.)
The target in experiment [5] is Fibroblast growth factor 10 (Homo sapiens) (UniProt O15520). The experiment in a line: compounds binding fibroblast growth factor 10 – biochemical, small-molecule microarray, 635 nm fluorescence, primary screen (AID 1102). The settings on record: FGF10 binding, fluorescence 635 nm, higher = more signal.
The subject of experiment [6] is glycogen synthase kinase-3 (GSK3A per assay name; protocol says GSK3B). The experiment in a line: compounds binding glycogen synthase kinase-3 – biochemical, small-molecule microarray, 635 nm fluorescence, GSK3A, primary screen (AID 1103). Further: the record names both GSK3A and GSK3B. The settings on record: fluorescence 635 nm, higher = more signal.
For experiment [7], the target named is Epidermal growth factor receptor (Homo sapiens) (UniProt P00533). The experiment in a line: compounds binding epidermal growth factor receptor – biochemical, small-molecule microarray, 635 nm fluorescence, primary screen (AID 1104).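 Further: score merges 667 nm emission intensity with spot signal to noise over triplicate slides.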 The following applies: EGFR binding, higher = more signal.
The target of experiment [8] is Follistatin-related protein 3 (Homo sapiens) (UniProt O95633). The experiment in a line: compounds binding follistatin-related protein 3 – biochemical, small-molecule microarray, 635 nm fluorescence, primary screen (AID 1105).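 Further: score merges emission near 667 nm and signal to noise per printed spot across three slides.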 The settings on record: FSTL3 binding, higher = more signal.
The target of experiment [9] is Dickkopf-related protein 1 (Homo sapiens) (UniProt O94907). The experiment in a line: small molecules binding DKK1 protein – biochemical, small-molecule microarray, 635 nm fluorescence scan, primary screen (AID 1106).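 Further: score merges emission near 667 nm with signal to noise over three replicate slides.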 The settings on record: higher = more signal.
The subject of experiment [10] is Inhibin beta A chain (activin A). The experiment in a line: small molecules binding activin A – biochemical, small-molecule microarray, 635 nm fluorescence scan, primary screen (AID 1107).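 Further: mouse activin A protein probed at 4.33 µg/mL on printed slides; score merges bound-protein fluorescence near 667 nm with spot signal-to-noise.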 The settings on record: INHBA, higher = more signal.

For 17 compounds, composite z-score and z-score results are on record in PubChem BioAssay.

The source made the active and inactive calls.

Chain of Epidermal growth factor receptor (Homo sapiens) (P00533 whole entry, looked up): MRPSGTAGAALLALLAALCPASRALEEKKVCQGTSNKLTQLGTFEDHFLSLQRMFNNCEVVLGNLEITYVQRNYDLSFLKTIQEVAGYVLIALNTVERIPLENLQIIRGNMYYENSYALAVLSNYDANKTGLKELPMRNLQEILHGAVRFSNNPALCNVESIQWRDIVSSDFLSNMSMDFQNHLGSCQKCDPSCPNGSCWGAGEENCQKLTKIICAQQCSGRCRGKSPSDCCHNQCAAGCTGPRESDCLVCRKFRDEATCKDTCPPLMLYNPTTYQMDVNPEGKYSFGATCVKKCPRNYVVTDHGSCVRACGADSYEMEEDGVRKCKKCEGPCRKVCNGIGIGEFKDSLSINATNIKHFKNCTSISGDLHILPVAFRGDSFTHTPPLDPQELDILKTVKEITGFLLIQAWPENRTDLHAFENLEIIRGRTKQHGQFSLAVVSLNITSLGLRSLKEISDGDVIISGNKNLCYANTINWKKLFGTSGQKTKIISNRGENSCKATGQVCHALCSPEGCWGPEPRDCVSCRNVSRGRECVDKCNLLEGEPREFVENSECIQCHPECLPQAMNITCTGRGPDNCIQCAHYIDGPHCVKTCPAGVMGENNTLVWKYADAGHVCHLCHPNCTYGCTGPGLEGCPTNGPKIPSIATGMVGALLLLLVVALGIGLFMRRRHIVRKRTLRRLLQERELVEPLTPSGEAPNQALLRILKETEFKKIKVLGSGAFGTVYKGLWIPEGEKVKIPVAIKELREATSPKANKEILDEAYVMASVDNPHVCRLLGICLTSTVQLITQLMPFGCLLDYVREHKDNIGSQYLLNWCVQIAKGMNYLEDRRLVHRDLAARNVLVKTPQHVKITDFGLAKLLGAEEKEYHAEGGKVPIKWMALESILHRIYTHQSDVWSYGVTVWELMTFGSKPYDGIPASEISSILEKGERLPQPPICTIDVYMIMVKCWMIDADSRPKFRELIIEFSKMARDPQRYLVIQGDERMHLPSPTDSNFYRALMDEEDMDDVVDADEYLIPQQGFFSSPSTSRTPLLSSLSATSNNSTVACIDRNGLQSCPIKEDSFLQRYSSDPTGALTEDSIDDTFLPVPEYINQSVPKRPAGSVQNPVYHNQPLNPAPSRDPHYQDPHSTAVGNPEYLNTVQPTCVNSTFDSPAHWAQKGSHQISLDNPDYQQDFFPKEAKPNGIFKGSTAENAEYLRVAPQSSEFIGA
Chain of Follistatin-related protein 3 (Homo sapiens) (O95633 whole entry, looked up): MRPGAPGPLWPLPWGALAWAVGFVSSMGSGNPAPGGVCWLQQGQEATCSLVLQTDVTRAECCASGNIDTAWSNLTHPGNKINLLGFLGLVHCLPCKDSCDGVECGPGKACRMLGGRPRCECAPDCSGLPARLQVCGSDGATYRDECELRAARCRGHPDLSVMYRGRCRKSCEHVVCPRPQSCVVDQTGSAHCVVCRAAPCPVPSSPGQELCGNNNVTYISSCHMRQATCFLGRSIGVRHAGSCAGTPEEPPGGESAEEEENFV
Chain of Dickkopf-related protein 1 (Homo sapiens) (O94907 whole entry, looked up): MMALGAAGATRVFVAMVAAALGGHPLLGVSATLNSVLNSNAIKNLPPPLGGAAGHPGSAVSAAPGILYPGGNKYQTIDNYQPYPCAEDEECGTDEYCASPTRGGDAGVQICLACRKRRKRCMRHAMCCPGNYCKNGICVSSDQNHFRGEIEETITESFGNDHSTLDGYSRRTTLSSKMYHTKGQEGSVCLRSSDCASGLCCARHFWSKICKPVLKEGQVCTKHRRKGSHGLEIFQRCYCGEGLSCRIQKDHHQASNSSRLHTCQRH
Chain of Fibroblast growth factor 10 (Homo sapiens) (O15520 whole entry, looked up): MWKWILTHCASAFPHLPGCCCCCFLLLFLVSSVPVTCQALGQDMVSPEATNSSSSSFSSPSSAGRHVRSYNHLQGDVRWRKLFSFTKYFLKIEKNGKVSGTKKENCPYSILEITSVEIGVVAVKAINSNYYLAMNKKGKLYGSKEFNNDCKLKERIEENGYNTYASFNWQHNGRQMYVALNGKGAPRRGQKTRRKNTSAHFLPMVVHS

Regarding `COC(=O)[C@@H]1CC[C@H](C)[C@@H](c2ccc(Br)cc2)N1`, the composite z-score in experiment [1] was -0.725; in experiment [2] it was 0.297; in [3], 0.321; in experiment [5] it was -0.0529; in [6], -0.879; in experiment [7], 0.377. The composite z-score in experiment [8] is -0.391; in experiment [9], 0.187; in experiment [10] it was 0.894. Also, in experiment [4], the z-score is -0.181 (inactive).
`COC(=O)CC=C[C@@H](C)[C@@H](C=NOC(C)CN1CCCc2nc(C)c(C)cc21)NS(=O)(=O)c1ccc(C)cc1` (stereo not given in full): the composite z-score is 0.268 in [1]; 0.219 in experiment [2]; -0.296 in [3]; 0.65 in experiment [5]; 0.793 in experiment [6]; 0.568 in experiment [7]. The values for the composite z-score in [8], in experiment [9] and in [10] were 1.01, 0.829 and 0.932, respectively. Besides, in experiment [4], the z-score was 0.218 (inactive).
Take `CC(C)CN1CCc2nc(-c3ccccc3)c3c(c2C1)CO[C@@H](C)C3`: the composite z-score in [1] was 0.639; in experiment [2], 0.264; in experiment [3] it was -0.291; in experiment [5] it was 0.929; in [6], 1.16; in experiment [7] it was 0.383. Also, the composite z-score in [8] was 1.05; in experiment [9], 0.512; in experiment [10], 0.0576. In [4], the z-score was 0.185 (inactive).
On to `CC[C@@H](c1ccccc1)n1c(=O)n2n(c1=O)[C@H]1[C@H](O)[C@@H]3O[C@@H]3C(=NOCc3ccccc3)[C@H]1CC2`, for which the composite z-score in experiment [1] was 0.217; in [2], -0.148; in experiment [3] it was -0.406; in experiment [5], 0.487; in experiment [6], -0.0586; in [7], 0.123. The composite z-score in experiment [8] was determined as 0.489; in [9], 0.235; in experiment [10], 0.517. In addition, in experiment [4], the z-score was 2.5 (inactive).
For `CC(C)(C)N1C(=O)[C@H]2[C@H]3[C@H](O)[C@H](O)CC(=NOC[C@@H](O)COCc4ccco4)[C@@H]3CC[C@H]2C1=O`, the composite z-score in [1] was 0.34; in [2] it was 0.774; in experiment [3] it was 0.588; in experiment [5], 0.249; in [6], -0.332; in experiment [7], -0.144. For the same compound, the composite z-score in experiment [8] was -0.248; in experiment [9], -0.272; in experiment [10], 0.426. In addition, the z-score in experiment [4] was 0.369 (inactive).
Consider `O=C(NN=C1C[C@@H](O)[C@@H](O)[C@@H]2[C@@H]3C(=O)N(c4ccc(F)cc4F)C(=O)[C@@H]3CC[C@H]12)OCc1ccccc1`, for which the composite z-score was 0.705 in experiment [1]; 0.052 in experiment [2]; 0.793 in experiment [3]; 0.379 in [5]; 0.131 in experiment [6]; -0.0295 in [7]. Moreover, the composite z-score in experiment [8] was 0.385; in [9], -0.118; in experiment [10], 0.0132. Further, the z-score in [4] is 0.267 (inactive).
Consider `O=C(NN=C1C[C@@H](O)[C@@H](O)[C@@H]2[C@@H]3C(=O)N(Cc4ccccc4)C(=O)[C@@H]3CC[C@H]12)OCc1ccccc1`, for which the composite z-score in experiment [1] was -0.944; in [2], -0.427; in experiment [3] it was -0.47; in [5] it was 0.773; in experiment [6] it was 0.256; in [7] it was 0.39. For the same compound, the composite z-score was 0.315 in experiment [8], 0.698 in experiment [9] and -0.0371 in experiment [10]. Besides, the z-score in experiment [4] is -0.865 (inactive).
Take `C#CCCCON=C1C[C@@H](O)[C@@H](O)[C@@H]2[C@@H]3C(=O)N(C[C@@H]4CCCO4)C(=O)[C@@H]3CC[C@@H]12`: the composite z-score in experiment [1] was 0.44; in experiment [2] it was -0.244; in experiment [3], -0.362; in [5] it was 0.732; in experiment [6], 0.223; in [7] it was 0.469. Also, the composite z-score in experiment [8] worked out at 0.67; in experiment [9], 0.449; in [10], 0.397. In [4], the z-score is -0.28 (inactive).
With `CCOC(=O)[C@H](Cc1ccccc1)NC(=O)CCC1CC(OC(=O)NCc2cccc3ccccc23)CC2(CCCC(COC(=O)NCCOc3ccccc3)O2)O1` (stereo not given in full), the composite z-score was 1.2 in experiment [1]; -0.351 in [2]; -0.477 in experiment [3]; 0.441 in experiment [5]; 0.974 in [6]; 0.575 in experiment [7]. For the same compound, the composite z-score came out at 0.579 in experiment [8], 0.504 in [9] and 0.011 in experiment [10]. For the same compound, the z-score in experiment [4] was -1.82 (inactive).
Regarding `CCOC(=O)[C@H](Cc1ccccc1)NC(=O)CCC1CC(OC(=O)NCCc2ccc(F)cc2)CC2(CCCC(COC(=O)NCc3cccc(C(F)(F)F)c3)O2)O1` (stereo not given in full), the composite z-score in experiment [1] was 0.863; in experiment [2], -0.139; in [3], -0.311; in [5] it was 0.904; in experiment [6], 1.06; in experiment [7], 0.818. For the same compound, the composite z-score is 0.786 in experiment [8], 0.484 in experiment [9] and -0.335 in [10]. Besides, the z-score in experiment [4] was -0.891 (inactive).
For `O=C1CCCC=C1C(O)COCc1ccccc1` (stereo not given), the composite z-score was 0.179 in [1]; -0.32 in experiment [2]; -0.344 in experiment [3]; -0.146 in experiment [5]; -1.62 in experiment [6]; -0.137 in experiment [7]. Also, the composite z-score in [8] is -0.171; in experiment [9] it was -0.126; in experiment [10], 0.53. Also, the z-score in [4] is -0.0937 (inactive).
`CC(=O)OC[C@H]1O[C@H](C#CCC2CCCCC2)C=C[C@@H]1OC(C)=O`: the composite z-score in experiment [1] is 1.26; in [2], -0.215; in [3], -0.595; in [5] it was 1.04; in experiment [6], 0.719; in experiment [7], 0.362. Moreover, the results for the composite z-score in [8], in experiment [9] and in experiment [10] were 0.674, 0.668 and -0.222, respectively. The z-score in experiment [4] is -0.531 (inactive).
`CN1CCc2nc(-c3ccccc3)c(-c3ccccc3)cc2C1`: the composite z-score is -0.0565 in experiment [1]; -0.284 in experiment [2]; -0.225 in [3]; 0.486 in experiment [5]; 0.256 in [6]; 0.134 in experiment [7]. Besides, the composite z-score is 0.359 in experiment [8], 0.503 in experiment [9] and 0.334 in experiment [10]. Moreover, the z-score in experiment [4] was 0.0199 (inactive).
Regarding `O=C1[C@H]2[C@H]3[C@H](O)[C@H](O)CC(=NO[C@@H]4O[C@H](CO)[C@@H](O)[C@H](O)[C@H]4O)[C@H]3CC[C@H]2C(=O)N1c1ccc(F)cc1F`, the composite z-score in experiment [1] is -0.134; in experiment [2] it was 0.0579; in experiment [3], 0.129; in [5] it was -0.0077; in experiment [6] it was -0.444; in [7] it was 0.172. Also, the figures for the composite z-score in experiment [8], in experiment [9] and in experiment [10] were 0.0345, -0.494 and -1.81, respectively. Further, in [4], the z-score was 0.324 (inactive).
For `COc1ccc(O[C@H]2C=C[C@@H](C#Cc3ccccc3)O[C@@H]2CO)cc1`, the composite z-score in experiment [1] is 0.544; in [2] it was -0.139; in experiment [3] it was -0.253; in experiment [5], 0.535; in [6] it was -0.139; in experiment [7], 0.316. The composite z-score was -0.0229 in [8], 0.377 in [9] and 1.08 in experiment [10]. In addition, in experiment [4], the z-score is 1.45 (inactive).
Regarding `C[C@@H]1C=CCC(=O)OC[C@H](C)C(=O)N[C@@H](Cc2ccccc2)C(=O)OC1`, the composite z-score in [1] was -0.0137; in [2] it was -0.526; in [3] it was -0.683; in experiment [5] it was 0.3; in [6] it was -0.0825; in [7], 0.643. Also, the composite z-score in experiment [8] is 0.582; in experiment [9], 0.909; in [10], -0.289. For the same compound, the z-score in experiment [4] is -1.03 (inactive).
Turning to `COC(=O)[C@H](C)NC(=O)CCC1CC(OC(=O)NCCc2ccc(F)cc2)CC2(CCCC(COC(=O)NCCOc3ccccc3)O2)O1` (stereo not given in full), the composite z-score in [1] is 0.612; in [2], -0.244; in [3], -0.224; in experiment [5], 0.762; in [6], 1.01; in [7], 0.538. In addition, the results for the composite z-score in [8], in experiment [9] and in experiment [10] were 0.781, 0.652 and -0.455, respectively. Moreover, the z-score in experiment [4] was 0.587 (inactive).
